In PubChem BioAssay AID1159580 (chemical genetic matrix, 2015):
The whole screen tested about 5,500 compounds, of which about 2,000 (36%) were called active. Not shown: some 18% with an inconclusive outcome. Rule as the data show it: active = normalized growth mostly below about 0.91 (no sharp cut-off); inconclusive = no clear call, values can overlap the other calls; inactive = mostly above about 0.92. The list shows a part of the results.

Experiment: chemical genetic growth profiling, strain panel (AID 1159580);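 also: tested at 20 µM; growth read once vehicle control cultures reached saturation at 30 °C; 1 = growth at the plate median or of vehicle wells; lower values mean less growth of the strain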
Conditions: growth OD
[1] = S. cerevisiae deletion strains, locus YDL101C, strain DUN1, hits give low values
[2] = S. cerevisiae deletion strains, locus YHR030C, strain SLT2, hits give low values

Measured: normalized growth

NC(=S)N/N=C\c1cccs1
active: S. cerevisiae deletion strains, locus YJR075W, strain HOC1, hits give low values 0.829 | S. cerevisiae deletion strains, locus YLR085C, strain ARP6, hits give low values 0.562 | S. cerevisiae deletion strains, locus YMR219W, strain ESC1, hits give low values 0.873 | S. cerevisiae deletion strains, locus YNL153C, strain GIM3, hits give low values 0.898 | S. cerevisiae deletion strains, locus YNR030W, strain Alg12, hits give low values 0.737
inactive: S. cerevisiae deletion strains, locus YAL013W, strain DEP1, hits give low values 0.984 | S. cerevisiae deletion strains, locus YBR229C, strain ROT2, hits give low values 0.96 | [1] 0.979 | S. cerevisiae deletion strains, locus YDR150W, strain NUM1, hits give low values 0.962 | S. cerevisiae deletion strains, locus YEL061C, strain CIN8, hits give low values 0.945 | S. cerevisiae deletion strains, locus YGR078C, strain PAC10, hits give low values 0.98 | S. cerevisiae deletion strains, locus YGR229C, strain SMI1, hits give low values 1.01 | [2] 0.992 | S. cerevisiae deletion strains, locus YHR087W, strain rtc3, hits give low values 1.02 | S. cerevisiae deletion strains, locus YJR043C, strain POL32, hits give low values 0.973 | S. cerevisiae deletion strains, locus YKL190W, strain CNB1, hits give low values 1 | S. cerevisiae deletion strains, locus YLR039C, strain RIC1, hits give low values 1.11 | S. cerevisiae deletion strains, locus YLR058C, strain SHM2 (second series), hits give low values 1 | S. cerevisiae deletion strains, locus YLR262C, strain YPT6, hits give low values 1.08 | S. cerevisiae deletion strains, locus YML094W, strain GIM5, hits give low values 0.92 | S. cerevisiae deletion strains, locus YMR263W, strain SAP30, hits give low values 0.997 | S. cerevisiae deletion strains, locus YNL128W, strain TEP1, hits give low values 1 | S. cerevisiae deletion strains, locus YNL298W, strain CLA4 (second series), hits give low values 0.955 | S. cerevisiae deletion strains, locus YNL322C, strain KRE1, hits give low values 1.02 | S. cerevisiae deletion strains, locus YPL055C, strain LGE1, hits give low values 0.915 | S. cerevisiae deletion strains, locus YPL241C, strain CIN2, hits give low values 1.06 | S. cerevisiae deletion strains, locus YPR135W, strain CTF4, hits give low values 1.02 | S. cerevisiae strains, strain wild type, hits give low values 1

O=[N+]([O-])c1ccccc1CS(=O)(=O)c1nc2ccccc2s1
active: S. cerevisiae deletion strains, locus YAR019C, strain CDC15, hits give low values 0.862 | S. cerevisiae deletion strains, locus YBL105C, strain PKC1, hits give low values 0.895 | S. cerevisiae deletion strains, locus YBR135W, strain CKS1, hits give low values 0.89 | S. cerevisiae deletion strains, locus YBR136W, strain MEC1, hits give low values 0.883 | S. cerevisiae deletion strains, locus YBR160W, strain CDC28, hits give low values 0.886 | S. cerevisiae deletion strains, locus YDL017W, strain CDC7, hits give low values 0.894 | S. cerevisiae deletion strains, locus YDL028C, strain MPS1, hits give low values 0.892 | [1] 0.889 | S. cerevisiae deletion strains, locus YDL108W, strain KIN28, hits give low values 0.889 | S. cerevisiae deletion strains, locus YDL132W, strain cdc53, hits give low values 0.828 | S. cerevisiae deletion strains, locus YDR052C, strain DBF4, hits give low values 0.87 | S. cerevisiae deletion strains, locus YDR054C, strain cdc34, hits give low values 0.855 | S. cerevisiae deletion strains, locus YDR226W, strain ADK1, hits give low values 0.878 | S. cerevisiae deletion strains, locus YFL009W, strain cdc4, hits give low values 0.855 | S. cerevisiae deletion strains, locus YFL029C, strain CAK1, hits give low values 0.849 | S. cerevisiae deletion strains, locus YFR028C, strain CDC14, hits give low values 0.863 | [2] 0.671 | S. cerevisiae deletion strains, locus YJR016C, strain ILV3, hits give low values 0.871 | S. cerevisiae deletion strains, locus YKL048C, strain ELM1, hits give low values 0.755 | S. cerevisiae deletion strains, locus YKL193C, strain SDS22, hits give low values 0.864 | S. cerevisiae deletion strains, locus YKL203C, strain TOR2, hits give low values 0.711 | S. cerevisiae deletion strains, locus YLR403W, strain SFP1, hits give low values 0.503 | S. cerevisiae deletion strains, locus YMR277W, strain FCP1, hits give low values 0.852 | S. cerevisiae deletion strains, locus YNL006W, strain LST8, hits give low values 0.894 | S. cerevisiae deletion strains, locus YNL161W, strain CBK1, hits give low values 0.885 | S. cerevisiae deletion strains, locus YNL207W, strain RIO2, hits give low values 0.852 | S. cerevisiae deletion strains, locus YNL222W, strain SSU72, hits give low values 0.886 | S. cerevisiae deletion strains, locus YOL078W, strain AVO1, hits give low values 0.834 | S. cerevisiae deletion strains, locus YOR329C, strain SCD5, hits give low values 0.896 | S. cerevisiae deletion strains, locus YPL209C, strain IPL1, hits give low values 0.882 | S. cerevisiae deletion strains, locus YPR025C, strain CCL1, hits give low values 0.892 | S. cerevisiae deletion strains, strain TSCII, hits give low values 0.848
inactive: S. cerevisiae deletion strains, locus YDL214C, strain PRR2, hits give low values 0.884 | S. cerevisiae deletion strains, locus YDR477W, strain SNF1, hits give low values 0.728 | S. cerevisiae deletion strains, locus YER123W, strain YCK3, hits give low values 0.821 | S. cerevisiae deletion strains, locus YER133W, strain GLC7, hits give low values 0.773 | S. cerevisiae deletion strains, locus YFR003C, strain YPI1, hits give low values 0.904 | S. cerevisiae deletion strains, locus YFR019W, strain FAB1, hits give low values 0.933 | S. cerevisiae deletion strains, locus YGR040W, strain KSS1, hits give low values 0.791 | S. cerevisiae deletion strains, locus YGR052W, strain FMP48, hits give low values 0.835 | S. cerevisiae deletion strains, locus YGR092W, strain DBF2, hits give low values 0.537 | S. cerevisiae deletion strains, locus YHR079C, strain IRE1, hits give low values 0.946 | S. cerevisiae deletion strains, locus YHR082C, strain KSP1, hits give low values 0.949 | S. cerevisiae deletion strains, locus YHR205W, strain SCH9, hits give low values 0.933 | S. cerevisiae deletion strains, locus YIL147C, strain SLN1, hits give low values 0.894 | S. cerevisiae deletion strains, locus YJL095W, strain BCK1, hits give low values 0.616 | S. cerevisiae deletion strains, locus YJL128C, strain PBS2, hits give low values 0.953 | S. cerevisiae deletion strains, locus YJL157C, strain FAR1, hits give low values 0.867 | S. cerevisiae deletion strains, locus YJR066W, strain TOR1 (second series), hits give low values 0.832 | S. cerevisiae deletion strains, locus YJR066W, strain TOR1, hits give low values 0.753 | S. cerevisiae deletion strains, locus YKL067W, strain YNK1, hits give low values 0.921 | S. cerevisiae deletion strains, locus YKL101W, strain HSL1, hits give low values 0.902 | S. cerevisiae deletion strains, locus YLR113W, strain HOG1, hits give low values 0.887 | S. cerevisiae deletion strains, locus YLR133W, strain CKI1, hits give low values 0.916 | S. cerevisiae deletion strains, locus YML070W, strain DAK1, hits give low values 0.881 | S. cerevisiae deletion strains, locus YMR001C, strain CDC5, hits give low values 0.891 | S. cerevisiae deletion strains, locus YMR205C, strain PFK2 (second series), hits give low values 0.91 | S. cerevisiae deletion strains, locus YNL020C, strain ARK1, hits give low values 0.918 | S. cerevisiae deletion strains, locus YNL183C, strain NPR1, hits give low values 0.871 | S. cerevisiae deletion strains, locus YNL307C, strain MCK1 (second series), hits give low values 0.655 | S. cerevisiae deletion strains, locus YOL136C, strain PFK27, hits give low values 0.843 | S. cerevisiae deletion strains, locus YOR061W, strain CKA2, hits give low values 0.908 | S. cerevisiae deletion strains, locus YOR119C, strain RIO1, hits give low values 0.734 | S. cerevisiae deletion strains, locus YOR231W, strain MKK1, hits give low values 0.91 | S. cerevisiae deletion strains, locus YPL031C, strain PHO85, hits give low values 0.704 | S. cerevisiae deletion strains, locus YPL153C, strain RAD53, hits give low values 0.764 | S. cerevisiae deletion strains, locus YPL204W, strain HRR25, hits give low values 0.678 | S. cerevisiae deletion strains, locus YPL256C, strain CLN2, hits give low values 1.08 | S. cerevisiae deletion strains, locus YPR106W, strain ISR1, hits give low values 0.966 | S. cerevisiae deletion strains, locus YPR111W, strain DBF20, hits give low values 0.952 | S. cerevisiae deletion strains, strain NNK1, hits give low values 0.93
